Assay results from PubChem BioAssay.
The source made the active and inactive calls.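 How the source made its calls, unless noted: active means NADPH fluorescence slope more negative than the mean of all samples by about 3 SD, 99.7% confidence; inactive means the rest.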

Legend:
[1] = inhibitors of TNFa-induced NFkB p65 translocation, primary screen, imaging, HUVEC, MLSMR starter and 10KST1 sets (AID 438;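 active means inhibition above 20% together with a positive visual image hit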;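 further: compound added about 3h40 before a 20 min TNFalpha stimulation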;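 on inhibition: signal is the nuclear over cytoplasmic p65 intensity ratio per well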); details: HUVEC TNFa-induced p65 nuclear translocation; cell count: measured here: nuclei count (cytotoxicity indicator), at 2.08 µM; inhibition: at 2 µM, stronger effect = higher value, 0% TNFa-plus-vehicle, 100% no-TNFa wells
[2] = reduction of polyQ htt aggregates in cells – imaging, exon1htt(103Q)mCFP cells, high-content imaging, primary screen (AID 483;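 active means visual image review flags a hit and inhibition of aggregation exceeds 20%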;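 further: compound exposure lasted 3 days before fixation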;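 on nuclei count: percent of the per-plate median nuclei count of sample wells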); details: exon1htt(103Q)mCFP cell line, aggregate imaging, at 2 µM; inhibition of aggregation: stronger effect = higher value; nuclei count: measured here: cell count, toxicity
[3] = endothelial E-selectin expression blockers – imaging, HUVEC, immunofluorescence, MLSMR starter and 10KST1 sets, primary screen (AID 487;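 active means visually confirmed hit in the image check and inhibition above 20%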;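 on inhibition: signal is fraction of cell area covered by stained E-selectin grains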;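 on nuclei count: 100% = median nuclei count of all wells on the same plate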); details: HUVEC TNFalpha-induced E-selectin immunofluorescence imaging, at 2 µM; inhibition: stronger effect = higher value; nuclei count: measured here: cell number, toxicity
[4] = biological target: Voltage-gated potassium channel subunit beta-2 (Rattus norvegicus) (UniProt P62483); assay: inhibitors of rat Kvbeta2 reductase activity – biochemical, NADPH fluorescence, primary screen (AID 622;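 active means fluorescence slope higher than the sample average by over 3 SD, cut at about -0.22 in these data, passing the limit was not always enough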;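 further: slope of raw intensity against log time taken from 70 to 1610 s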); details: recombinant KvBeta, 4-cyanobenzaldehyde reduction, at 10 µM, stronger effect = higher value
Chain of Voltage-gated potassium channel subunit beta-2 (Rattus norvegicus) (P62483 whole entry, looked up): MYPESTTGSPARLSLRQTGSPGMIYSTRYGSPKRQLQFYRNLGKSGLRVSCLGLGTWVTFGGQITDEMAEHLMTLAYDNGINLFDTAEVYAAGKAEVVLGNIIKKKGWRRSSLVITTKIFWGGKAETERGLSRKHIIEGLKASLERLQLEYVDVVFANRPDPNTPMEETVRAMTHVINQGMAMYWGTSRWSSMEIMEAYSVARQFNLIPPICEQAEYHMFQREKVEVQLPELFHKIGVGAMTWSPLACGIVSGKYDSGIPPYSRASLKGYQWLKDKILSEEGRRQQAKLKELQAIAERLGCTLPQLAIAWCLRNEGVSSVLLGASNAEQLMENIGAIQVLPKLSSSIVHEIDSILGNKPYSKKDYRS

[5] = biological target: Voltage-gated potassium channel subunit beta-2 (Rattus norvegicus) (UniProt P62483); assay: enhancers of rat Kvbeta2 NADPH turnover – biochemical, NADPH fluorescence, primary screen (AID 623); details: Recombinant KvBeta, NADPH fluorescence decrease slope, 10 min; at 10 µM; stronger effect = lower value;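 further: fluorescence intensity change per second fitted from 20 to 320 s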
[6] = biological target: Alpha-2C adrenergic receptor (Homo sapiens) (UniProt P18825); assay: compounds altering alpha2C-coupled GIRK flux – cell-based, HEK293 alpha2C/GIRK1/2, thallium flux, primary screen (AID 624;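 active means fluorescence slope after compound addition differing from the mean of all screened samples at 99.7% confidence, in either direction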;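 further: slope of fluorescence ratio to pre-addition baseline per second over 15 to 24 s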); details: thallium flux BTC fluorescence, at 10 µM, actives lie on both sides
Chain of Alpha-2C adrenergic receptor (Homo sapiens) (P18825 whole entry, looked up): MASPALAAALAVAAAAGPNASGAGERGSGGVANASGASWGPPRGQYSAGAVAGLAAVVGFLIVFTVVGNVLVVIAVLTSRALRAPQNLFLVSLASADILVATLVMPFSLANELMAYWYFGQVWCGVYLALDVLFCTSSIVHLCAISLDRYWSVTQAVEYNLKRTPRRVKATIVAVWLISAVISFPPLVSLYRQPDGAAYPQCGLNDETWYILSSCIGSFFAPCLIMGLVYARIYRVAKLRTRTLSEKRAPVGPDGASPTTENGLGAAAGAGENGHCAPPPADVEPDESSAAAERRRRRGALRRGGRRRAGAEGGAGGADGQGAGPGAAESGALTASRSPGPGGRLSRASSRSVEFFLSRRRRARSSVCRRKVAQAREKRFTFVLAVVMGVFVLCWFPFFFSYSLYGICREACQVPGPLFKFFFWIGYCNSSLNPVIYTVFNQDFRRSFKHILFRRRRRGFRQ

[7] = blockers of RIG-like receptor reporter activation – cell-based, Sendai virus stimulus, luciferase, 10K MLSCN set, TLR/RLR signaling modifier project, primary screen (AID 602276;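 active means inhibition at or above 50% at 10 µM; inactive means inhibition below 50%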;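 further: firefly luciferase from ISG56 promoter only with Renilla not read in this screen; 0% = Sendai virus plus DMSO and 100% = medium plus DMSO without virus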); details: HEK293 RL24 IRF3 luciferase reporter, at 10 µM, stronger effect = higher value
[8] = TLR3 IRF3 reporter activation blockers – cell-based, poly I:C stimulus, luciferase, 10K MLSCN set, primary screen (AID 602277;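 active means inhibition of the reporter signal at or above 50%; inactive means inhibition below 50%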); details: HEK293-TLR3 RL24 IRF3 luciferase reporter, at 10 µM, stronger effect = higher value

Row | SMILES | cell count [1] | inhibition [1] | inhibition of aggregation [2] | nuclei count [2] [%] | inhibition [3] | nuclei count [3] [%] | fluorescence slope [4] | NADPH fluorescence slope [5] | slope [6] | inhibition [7] | inhibition [8]
1 | CCOc1ccc(NC(=O)CN2C(=O)C3CCCN3C2=O)cc1 (centres undefined) | 551 | -13.7% (inactive) | -2.3% (inactive) | 102 | -48.6% (inactive) | 110 | -0.572 (inactive) | 1.4e-05 (inactive) | 0.00647 (inactive) | 3.2% (inactive) | 8.26% (inactive)
2 | CCC(C)(C)n1nnnc1C(c1ccncc1)N1CCN(c2cccc(OC)c2)CC1 (centres undefined) | 410 | 1% (inactive) | -2.6% (inactive) | 95.6 | -31.9% (inactive) | 98.8 | -0.629 (inactive) | -2e-05 (inactive) | 0.00376 (inactive) | 23.4% (inactive) | 28.6% (inactive)
3 | CCOc1cc(C(=O)Nc2c3c(nn2C(C)(C)C)CS(=O)C3)cc(OCC)c1OCC (centres undefined) | 525 | -16.3% (inactive) | -15.3% (inactive) | 109 | 16.3% (inactive) | 122 | -0.545 (inactive) | 2.6e-05 (inactive) | 0.00616 (inactive) | 6.91% (inactive) | 3.04% (inactive)
4 | COC(=O)C1=C(C)OC(N)=C(C#N)C1c1c(C)nn(-c2ccccc2)c1Cl (centres undefined) | 798 | 3.8% (inactive) | 12.3% (inactive) | 107 | -33.5% (inactive) | 126 | -0.524 (inactive) | 1e-05 (inactive) | 0.00643 (inactive) | -88.9% (inactive) | -11.8% (inactive)
5 | O=C(NCc1ccco1)c1cc2cc3ccc(Cl)cc3nc2o1 | 198 | -4.9% (inactive) | 12.7% (inactive) | 105 | -23.3% (inactive) | 118 | -0.489 (inactive) | -3.4e-05 (inactive) | 0.00854 (inactive) | -5.73% (inactive) | -43.3% (inactive)
6 | C/C(N)=C(/C#N)C(=O)COC(=O)CCSc1ccccc1 | 422 | 3.1% (inactive) | 7.6% (inactive) | 117 | -20.4% (inactive) | 107 | -0.464 (inactive) | -6.7e-05 (inactive) | 0.00505 (inactive) | 13.7% (inactive) | -9.84% (inactive)
7 | O=C(CCS(=O)(=O)c1cc(Br)cc2c1N(C(=O)C1CC1)CC2)NCC1CCCO1 (centres undefined) | 415 | -0.6% (inactive) | -16.1% (inactive) | 105 | -15.8% (inactive) | 85.8 | -0.314 (inactive) | -1.2e-05 (inactive) | 0.00703 (inactive) | 12.5% (inactive) | -10.9% (inactive)
8 | O=C(OCN1C(=O)c2ccccc2C1=O)C1CCCCC1 | 391 | 3.5% (inactive) | 3.5% (inactive) | 95.3 | -43.8% (inactive) | 113 | -0.348 (inactive) | -5e-05 (inactive) | 0.00442 (inactive) | 6.81% (inactive) | 12.4% (inactive)
9 | O=[n+]1c2c(n([O-])c3cc(F)c(N4CCCC4)cc31)CCC2 | 709 | -9.4% (inactive) | 3% (inactive) | 78.5 | -98.9% (inactive) | 123 | -0.574 (inactive) | -5.8e-06 (inactive) | 0.00378 (inactive) | 0.0339% (inactive) | 0.593% (inactive)
10 | O=c1oc2ccccc2c(O)c1C=NCc1ccccn1 | 452 | 7.6% (inactive) | 2.3% (inactive) | 98.7 | -63.5% (inactive) | 95.8 | -0.509 (inactive) | -4.5e-05 (inactive) | 0.00647 (inactive) | -8.1% (inactive) | 22.7% (inactive)
11 | CCCCN(CC)CCCNC(=O)c1cc2c(=O)n(C)c3ccccc3c2n1C | 667 | 3.3% (inactive) | 14.5% (inactive) | 81.6 | -52.5% (inactive) | 107 | -0.611 (inactive) | -4.2e-05 (inactive) | 0.00621 (inactive) | 27.4% (inactive) | 69.5% (active)
12 | COc1ccc(C2CC(c3cccs3)n3nc(N)nc3N2)cc1 (centres undefined) | 619 | -6.3% (inactive) | 7.8% (inactive) | 122 | -38.1% (inactive) | 118 | -0.533 (inactive) | -1.5e-05 (inactive) | 0.00849 (inactive) | -3.14% (inactive) | -18.2% (inactive)
13 | COc1ccc(Cl)cc1NC(=O)CCN1CCN(c2ccccc2C)CC1 | 285 | 21.9% (inactive) | -3.9% (inactive) | 101 | -35.4% (inactive) | 112 | -0.308 (inactive) | -6.5e-05 (inactive) | 0.00554 (inactive) | 10% (inactive) | 5.86% (inactive)
14 | CN(C(=O)c1ccc2c(=O)n3c(nc2c1)CCCCC3)c1ccccc1 | 588 | -10.7% (inactive) | 23.6% (inactive) | 93.9 | 63.2% (active) | 76.9 | -0.457 (inactive) | -0.000341 (inactive) | 0.00528 (inactive) | 11.2% (inactive) | 8.93% (inactive)
